In PubChem BioAssay (NCI):
About 83,000 compounds went through this panel and 20% of them were active in at least one assay; those are over-represented in the sample as a whole.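 In brief: 96-well plates, 48 h treatment, single concentration, percent growth endpoint.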 Activity calls are given as the source filed them. The calls were made as follows: active = growth percent below 10; inactive = the rest.

The molecules below were run on HT29 colon (assay: NCI-60 one-dose screen, 48 h (100 = growth as untreated, 0 = no growth, -100 = all killed)). Conditions: 10 µM unless noted.

| SMILES | growth |
| --- | --- |
| Cc1nn(-c2ccccc2)c(Oc2ccc(Cl)cc2)c1/C=N\N=c1/sc2ccccc2n1C | 84.8% (inactive) |
| CC(C)Sc1nc(NNC(N)=S)c(C#N)c(-c2ccc(F)cc2)n1 | 115% (inactive) |
| NC(=O)c1ccc[n+](Cc2ccc(Cl)cc2Cl)c1 | 91.3% (inactive) |
| CCCCCCCC/C=C\CCCCCCCCOc1ccccc1CC(=O)NCC[N+](C)(C)C | 33.4% (inactive) |
| O=C1Nc2ccccc2/C1=C/c1cn(C(=O)c2ccc(Cl)cc2)c2ccccc12 | 110% (inactive) |
| O=C1/C(=C\c2cccnc2)SC(=S)N1CCc1ccc(O)cc1 | 105% (inactive) |
| COc1ccc(C2C(c3nn[nH]n3)=C(N)Oc3c2ccc2ccccc32)cc1 (stereo not drawn) | 127% (inactive) |
| COc1ccc(NC(=O)CSc2nnc(-c3cc(-c4ccc(S(N)(=O)=O)cc4)nc4ccccc34)n2-c2ccccc2)cc1 | 86.4% (inactive) |
| COc1ccc(-c2csc(C3=C(O)CN(C(C)C)C3=N)n2)cc1OC | 102% (inactive) |
| Cn1cc(-c2csc(-c3ccccc3)n2)c2cccnc21 | -67.5% [100 µM] (active) |
| CCN1CCN(c2cc(C)nc(NCc3cc(Nc4ccnc5cc(Cl)ccc45)ccc3F)n2)CC1 | -5.84% (active) |
| C#CCOc1nc(C)cc(C)c1C#N | 107% (inactive) |
| Cc1cc(O)c(C2=NN(c3ccc(S(N)(=O)=O)cc3)C(c3ccccc3Cl)C2)cc1Cl (stereo not drawn) | 0.516% (active) |
| N#Cc1c(-c2cccc(Cl)c2)cc(-c2cccc(Cl)c2)[nH]c1=O | 114% (inactive) |
| N=c1sc(Cc2ccc(Cl)cc2)cn1CC(=O)c1ccc(F)cc1 | 70.6% (inactive) |
| COc1cc(CCC[P+](c2ccccc2)(c2ccccc2)c2ccccc2)cc2c1OCO2 | 79.3% (inactive) |
| CCCCc1ccc(Nc2ccc(Nc3ccc(CCCC)cc3S(=O)(=O)O)c3c2C(=O)c2ccccc2C3=O)c(S(=O)(=O)O)c1 | 113% (inactive) |
| COc1ccc2occ(C3=C(c4c[nH]c5ccccc45)C(=O)N(O)C3=O)c2c1 | 99.7% (inactive) |
| CC1(C)OC2C(CO[Si](C)(C)C(C)(C)C)OC(n3c(I)c(C#C[Si](C)(C)C)c(=O)[nH]c3=O)C2O1 (stereo not drawn) | -32.6% (active) |

| SMILES | growth |
| --- | --- |
| Cc1ccc(S(=O)(=O)NCC[C@@H]2C[C@H]2c2cc3ccccc3s2)cc1 | 107% (inactive) |
| NC[C@H](O)c1ccc(O)c(O)c1 | 102% (inactive) |
| C=C(C)[C@@H]1CC[C@]2(C(=O)NC3CCCCC3)CC[C@]3(C)[C@H](CC[C@@H]4[C@@]5(C)CCC(=O)C(C)(C)[C@@H]5CC[C@]43C)[C@@H]12 | 85.7% (inactive) |
| N=C1CCC(=N)c2c1c(O)c1ccccc1c2O | 101% (inactive) |
| COC(=O)[C@]12CC[C@@H](C)[C@H](C)[C@@H]1C1=CC[C@@H]3[C@@]4(C)C(C=O)=C[C@@](C)(COC(C)=O)[C@@H]4C(=O)C[C@@]3(C)[C@]1(C)CC2 | 23.8% (inactive) |
| COc1cc(/C=N/Nc2ncc(-c3cc4cc5c(cc4o3)OCO5)s2)cc(OC)c1OC | 56.2% (inactive) |
| OC(c1cccc(-n2ccc(C(F)(F)F)n2)c1)c1cnccc1NC1CCCCCC1 (stereo not drawn) | -0.162% (active) |
| COc1ccc(-c2[nH]c(=S)n(C(CC3(C)NCC(=O)N3n3c(-c4ccccc4)cc(C)nc3=S)c3ccc(OC)cc3)c(=O)c2Br)cc1 (stereo not drawn) | 40.6% (inactive) |
| Cc1ccc(Cl)c(NS(=O)(=O)c2ccc(-c3cnc(C4CC4)o3)cc2)c1 | 3.93% (active) |
| O=C(NC(Cc1nnc2n(Cc3ccccc3)c(=O)c3c4c(sc3n12)CCCC4)c1ccc(Cl)cc1)c1ccccc1 (stereo not drawn) | 89.1% (inactive) |
| Cc1c(O)cc(-c2cnc(N/N=C\c3ccc(Cl)cc3)s2)c(O)c1C | 101% (inactive) |
| CCN(CC)CCn1nc2c3c(cccc3c1=O)-c1ccccc1-2 | 15.6% (inactive) |
| Fc1c[c-]c(-c2ccccn2)c(F)c1.[CH3-].[Pt+2].c1ccc(P(C[PH+](c2ccccc2)c2ccccc2)c2ccccc2)cc1 | 1.16% (active) |
| CCN1C(=O)N(CC)C2Nn3c(s/c(=C\c4cccc([N+](=O)[O-])c4)c3=O)=NC21 (stereo not drawn) | 74.9% (inactive) |
| N#C/C(=C/C=C/c1cccc(Cl)c1)S(=O)c1ccccc1 (stereo not drawn) | -35.9% (active) |
| Oc1c(CN2CCCC2)cc(COCc2ccc(Br)cc2)c2cccnc12 | 55% (inactive) |
| O=C(CCCCCCN1CC(=O)N2[C@@H](c3ccccc3Cl)c3[nH]c4ccccc4c3C[C@H]2C1=O)NO | 57.6% (inactive) |
| COc1ccc(C2CC(c3cccc(OC)c3)=NN2C(=O)c2cc(OC)c(OC)c(OC)c2)cc1 (stereo not drawn) | 14% (inactive) |
| CCc1c2c(nc3ccc(OC(=O)OCc4ccc(B5OC(C)(C)C(C)(C)O5)cc4)cc13)-c1cc3c(c(=O)n1C2)COC(=O)[C@]3(O)CC | 24.8% (inactive) |
